Test results: ChEMBL document CHEMBL1201862, “PubChem BioAssay data set” (2004)
Out of some 56,000 sequences screened, about 2,900 (5.2%) were called active. Cut-off read from the data, not from the text of the source: active = GI50 up to about 1.1 µM and inactive = higher. The list is a sample of the results. Results with a measured potency or affinity are listed apart.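 Grown in 96-well plates, cells were treated for 48 hours with each compound at five concentrations. Insufficient inhibition: endpoint recorded as highest concentration tested. Here, GI50 denotes the concentration required for 50% inhibition of growth.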

Tested on: SK-OV-3
Test: NCI tumour cell line growth inhibition, 48 h

Row | Substance | GI50 [µM]
1 | [Bis(aminomethyl)tetramethylenesilane]tetrachloropaltinum(IV), CHEMBL2146189 | 6.97
2 | cis-Bis[[(trimethylsilyl)methyl]amino]tetrachloroplatinum(IV), CHEMBL2146191 | 17.6
3 | [Bis(aminomethyl)ethylmethylsilane]tetrachloroplatinum(IV), CHEMBL2146192 | 13.1
4 | CISPLATIN, CHEMBL11359 | 5.35
5 | [Bis(aminomethyl)dimethylsilane]dichloroplatinum (II), CHEMBL2146201 | > 100
6 | mu-(1,7-nanodiamine-N,N')bis-(cis-aminedichloroplatimum (II)), CHEMBL2146215 | 64.9
7 | [Bis(aminomethyl)pentamethylenesilane]tetrachloropaltinum(IV), CHEMBL2146204 | 4.5
8 | [Bis(aminomethyl)dimethylsilane]tetrachloroplatinum(IV), CHEMBL2146190 | 12.8
9 | [Bis(aminomethyl)pentamethylenesilane]dichloropaltinum(II), CHEMBL2146202 | 5.12
10 | [Bis(aminomethyl)diethylsilane]tetrachloroplatinum(IV), CHEMBL2146203 | 1.69
11 | [Bis(aminomethyl)tetramethylenesilane]dichloropaltinum(II), CHEMBL2146205 | 26.2
